Test results reported in PubChem BioAssay (Tox21).
Records with an inconclusive call do not appear. A number with no mark means an inactive call. The source made the active and inactive calls. Calls follow the shape of the dose curve; as a rule, active = well fitted inhibition curve with a large enough effect in the repeat runs; inconclusive = weak or mixed curves; inactive = no such curve, though single readings can be large or run the other way.

molecular target: Cytochrome P450 1A2 (Homo sapiens) (UniProt P05177); assay: Cytochrome P450 Family 1 Subfamily A Member 2 (CYP1A2) small molecule antagonists: luciferase reporter qHTS assay (AID 1671199); conditions: P450-Glo CYP1A2 enzyme, luciferin luminescence, 1 h; series mostly up to 115 µM; activity change, negative = inhibition: at the top concentration; also: nearly all actives have a fitted effect of over 50% in size
Source text: National Center for Advancing Translational Sciences [NCATS]
U.S. Environmental Protection Agency [EPA]
National Institutes of Environmental Health Sciences [NIEHS]
National Toxicology Program [NTP]
U.S. Food and Drug Administration [FDA]
Cytochrome P450 (CYP) enzymes are membrane-bound hemeproteins that play a key role in metabolism of drugs and xenobiotics. Evaluation of the effect of chemicals on CYP isozymes is useful to minimize the adverse drug reactions and toxicities in drug development process. Tox21 chemicals were tested for their effect on CYP enzyme activities by using P450-Glo (TM) screening systems (Promega Corporation, Madison, WI). These systems provide a luminescent method containing proluciferin substrates and are converted to luciferin products by CYP isozymes. The luciferin products formed are detected with a luciferin detection reagent, and the amount of light produced is proportional to CYP activity. P450-Glo (TM) CYP1A2 screening system (Catalog. No. V9770) was used to detect the compounds that interfere in CYP1A2 activity. The positive control compound used for CYP1A2 assay is furafylline (Sigma-Aldrich, St. Louis, MO).
Tox21 Assay Protocol Summary:
Two ul of enzyme-substrate mix was dispensed into medium binding white/solid 1536-well plates (Greiner Bio-One North America Inc., Monroe, NC) using a BioRaptr Flying Reagent Dispenser (FRD, Beckman Coulter, Brea, CA). Compounds dissolved in DMSO and positive control (furafyllline) were transferred to the assay plates at 23 nl using a Pintool station (Wako, San Diego, CA). The assay plates were incubated at room temperature for 10 min. Then 2 ul of NADPH regeneration solution was added to each well of the assay plates using an FRD and incubated at room temperature for 1 h. The reaction was stopped by adding 4 ul of detection reagent using an FRD and after 20 min incubation at room temperature the luminescence signal was measured using a ViewLux plate reader (Perkin Elmer, Shelton, CT). Data were expressed as relative luminescence units.
% is scaled to controls: 0 for no effect and ±100 for the full control effect; potency is read from the fitted curve at half-maximal effect.

Sequence of Cytochrome P450 1A2 (Homo sapiens) (P05177 whole entry, looked up): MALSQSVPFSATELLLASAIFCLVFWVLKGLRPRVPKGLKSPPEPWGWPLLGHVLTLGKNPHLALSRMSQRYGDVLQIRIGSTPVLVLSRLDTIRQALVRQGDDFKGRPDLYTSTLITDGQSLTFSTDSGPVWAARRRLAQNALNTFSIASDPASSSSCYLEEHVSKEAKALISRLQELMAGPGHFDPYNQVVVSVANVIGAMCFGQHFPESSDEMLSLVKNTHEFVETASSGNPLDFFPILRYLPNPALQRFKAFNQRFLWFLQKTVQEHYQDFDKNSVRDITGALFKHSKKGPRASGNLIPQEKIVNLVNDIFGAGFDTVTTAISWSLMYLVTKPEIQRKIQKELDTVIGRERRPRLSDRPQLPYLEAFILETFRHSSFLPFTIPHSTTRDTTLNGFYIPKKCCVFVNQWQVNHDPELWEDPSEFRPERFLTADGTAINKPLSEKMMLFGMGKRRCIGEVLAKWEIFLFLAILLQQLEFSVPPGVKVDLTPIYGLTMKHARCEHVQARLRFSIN

SMILES | activity change, negative = inhibition | Potency
Cc1nc([N+](=O)[O-])cn1-c1ccc([N+](=O)[O-])cc1 | 0.227% [at 53 µM] | –
COc1ccc(OC)c(NC(=O)CC(C)=O)c1 | – | 15.9 µM (active)
Nc1ccc(C(=O)OCC(O)CO)cc1 (stereo not given) | – | 15.5 µM (active)
C=C(C)C(=O)OCCCCCCOC(=O)C(=C)C | – | 39.9 µM (active)
C=C(C)[C@@H]1CC[C@@H](C)C[C@@H]1O | – | 39.9 µM (active)
CC(C)(c1ccc(Oc2ccc3c(c2)C(=O)OC3=O)cc1)c1ccc(Oc2ccc3c(c2)C(=O)OC3=O)cc1 | – | 70.6 µM (active)
CCCCCCCCCCCCCCCCCCN(C)C | 13.6% [at 53 µM] | –
O=C(COCCOCCOCC(=O)Nc1c(I)cc(I)c(C(=O)O)c1I)Nc1c(I)cc(I)c(C(=O)O)c1I | 9.06% [at 53 µM] | –
O=c1[nH]c(=O)c2[nH]c(=O)[nH]c2[nH]1 | -28.5% [at 10.5 µM] | –
O=C(O)CCNC(=O)c1ccccc1 | 0.657% [at 53 µM] | –
COCCOCCOCCOC | -24.4% | –
CCN(CCC#N)c1ccccc1 | – | 31.7 µM (active)
C=C(C)C(=O)OC1CC(C)CC(C)(C)C1 (stereo not given) | – | 31.7 µM (active)
CCc1nccnc1C | -22.5% | –
C=C[C@@H](C)CCC=C(C)C | – | 39.9 µM (active)
O=C(O)C(=O)Nc1cccc(-c2nn[nH]n2)c1 | -3.63% [at 53 µM] | –
CCCCCCCCCCC | -20.1% | –
CC(=O)c1ccc(OCC(=O)N2CCCCC2)cc1 | -3.43% [at 53 µM] | –
CCNC(=O)NCCCOc1cccc(CN2CCCCC2)c1 | 14.6% [at 53 µM] | –
CCC(C)(C)C1CCC(=O)CC1 | -19.6% | –

SMILES | activity change, negative = inhibition | Potency
CC(Cl)COP(=O)(OCC(C)Cl)OCC(C)Cl (stereo not given) | – | 22.3 µM (active)
Cc1ccc(C(=O)C(=O)O)cc1C | – | 30.9 µM (active)
CCCO | -14.4% | –
CC(C)(CO)[C@@H](O)C(=O)NCCCO | -9.8% [at 53 µM] | –
CC(C)CCCC(C)CC=O (stereo not given) | -19.4% | –
CCC1Nc2cc(Cl)c(S(N)(=O)=O)cc2S(=O)(=O)N1 (stereo not given) | 12.2% [at 53 µM] | –
CCOC(=O)C(C)(C)C | -21% | –
O=c1[nH]c(=O)c2ccccc2o1 | -2.45% [at 53 µM] | –
CC1CCC(C(C)(C)S)C(=O)C1 (stereo not given) | -9.42% | –
O=CN1CCOCC1 | – | 44.8 µM (active)
Cc1ccccc1C(=O)N1CC/C(=N\OS(=O)(=O)O)c2ccc(Cl)cc21 | -12.5% [at 53 µM] | –
CNCc1ccccc1 | -25.7% [at 53 µM] | –
FC(F)(F)/C(=N\OCC1OCCO1)c1ccc(Cl)cc1 | – | 2.24 µM (active)
C=CCOC(=O)c1ccc(C(=O)OCC=C)c(C(=O)OCC=C)c1 | – | 6.33 µM (active)
COc1cc2c3cc1Oc1cc(ccc1O)C[C@@H]1c4c(cc(OC)c(O)c4Oc4ccc(cc4)C[C@@H]3N(C)CC2)CC[N+]1(C)C | -6.5% [at 53 µM] | –
COc1cccc2sc(N)nc12 | – | 22.6 µM (active)
CCC(C)N (stereo not given) | -12.5% | –
CCCCCCCCCCCCOC(C)=O | -17.1% | –
CC1=CC[C@H](CC=O)C1(C)C | – | 31.7 µM (active)
CC(=O)N1CCN(c2ccc(O)cc2)CC1 | – | 24.5 µM (active)
